In PubChem BioAssay (NCATS):
Records with an inconclusive call do not appear. The source made the active and inactive calls. The call rests on the fitted dose curve; in most records, active means well fitted curve in the direction sought with a large enough effect; inconclusive means small, poorly fitted or top-dose-only effect, or another doubt; inactive means no such curve, though single readings can be large; an effect the other way counts as inactive or inconclusive.

Experiment: qHTS for differential inhibitors of proliferation of Plasmodium falciparum line 7G8 (AID 1815);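 further: parasite growth measured after three days of incubation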;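 on activity change, negative = inhibition: plate controls were vehicle wells for no effect and reference inhibitor wells for full effect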
Conditions: Plasmodium falciparum 7G8 proliferation inhibition; series mostly up to 28.7 µM; activity change, negative = inhibition: at the top concentration
Potency means the concentration at half of the fitted maximal effect.

| SMILES | activity change, negative = inhibition | Potency |
| --- | --- | --- |
| CC(C)c1cccc(C(C)C)c1O | -8.77% (inactive) | – |
| CCC1(c2ccc(N)cc2)CCC(=O)NC1=O (stereo not given) | -15.2% (inactive) | – |
| O=c1[nH]oc2c1CCNC2 | -8.16% (inactive) | – |
| C=C(C)[C@H]1CN[C@H](C(=O)O)[C@H]1CC(=O)O | 2.72% (inactive) | – |
| CN1C(=O)CCS(=O)(=O)C1c1ccc(Cl)cc1 (stereo not given) | -15% (inactive) | – |
| CC(C)(C)NCC(O)c1ccccc1Cl (stereo not given) | – | 5.62 µM (active) |
| NCCc1ccc(O)cc1 | -0.359% (inactive) | – |
| O=P1(N(CCCl)CCCl)NCCCO1 (stereo not given) | -1.74% (inactive) | – |
| CCCCC/C=C\C/C=C\C/C=C\C/C=C\CCCC(=O)NCC(=O)O | – | 14.1 µM (active) |
| CC(C)N(CCC(C(N)=O)(c1ccccc1)c1ccccn1)C(C)C (stereo not given) | – | inactive |
| CC(=O)N1CCN(c2ccc(OC[C@H]3CO[C@](Cn4ccnc4)(c4ccc(Cl)cc4Cl)O3)cc2)CC1 | – | 11.2 µM (active) |

Experiment: qHTS for differential inhibitors of proliferation of Plasmodium falciparum line GB4 (AID 1816);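 further: parasite growth measured after 72 h incubation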;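 on activity change, negative = inhibition: 0% = vehicle DMSO and -100% = reference inhibitor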
Conditions: Potency: Plasmodium falciparum GB4 proliferation inhibition; series mostly up to 28.7 µM; activity change, negative = inhibition: at the top concentration

| SMILES | activity change, negative = inhibition | Potency |
| --- | --- | --- |
| CC(C)c1cccc(C(C)C)c1O | -8.77% (inactive) | – |
| CCC1(c2ccc(N)cc2)CCC(=O)NC1=O (stereo not given) | -1.62% (inactive) | – |
| O=c1[nH]oc2c1CCNC2 | -7.81% (inactive) | – |
| C=C(C)[C@H]1CN[C@H](C(=O)O)[C@H]1CC(=O)O | 0.154% (inactive) | – |
| CC(NC(C)(C)C)C(=O)c1cccc(Cl)c1 (stereo not given) | – | 12.6 µM (active) |
| CN1C(=O)CCS(=O)(=O)C1c1ccc(Cl)cc1 (stereo not given) | -15.8% (inactive) | – |
| CC(C)(C)NCC(O)c1ccccc1Cl (stereo not given) | – | 6.31 µM (active) |
| NCCc1ccc(O)cc1 | -12.7% (inactive) | – |
| O=P1(N(CCCl)CCCl)NCCCO1 (stereo not given) | -7.3% (inactive) | – |
| CCCCC/C=C\C/C=C\C/C=C\C/C=C\CCCC(=O)NCC(=O)O | – | 14.1 µM (active) |
| CC(=O)N1CCN(c2ccc(OC[C@H]3CO[C@](Cn4ccnc4)(c4ccc(Cl)cc4Cl)O3)cc2)CC1 | – | 7.94 µM (active) |

Experiment: qHTS for differential inhibitors of proliferation of Plasmodium falciparum line 3D7 (AID 1876);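 on activity, negative = inhibition: parasite growth measured after three days of culture; 0% = vehicle wells and -100% = reference inhibitor wells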
Conditions: P. falciparum 3D7 proliferation inhibition; series mostly up to 28.7 µM; activity, negative = inhibition: at the top concentration

| SMILES | activity, negative = inhibition | Potency |
| --- | --- | --- |
| CC(C)c1cccc(C(C)C)c1O | -7.77% (inactive) | – |
| CCC1(c2ccc(N)cc2)CCC(=O)NC1=O (stereo not given) | 0.773% (inactive) | – |
| O=c1[nH]oc2c1CCNC2 | -5.44% (inactive) | – |
| C=C(C)[C@H]1CN[C@H](C(=O)O)[C@H]1CC(=O)O | 0.558% (inactive) | – |
| CC(NC(C)(C)C)C(=O)c1cccc(Cl)c1 (stereo not given) | -3.13% (inactive) | – |
| CN1C(=O)CCS(=O)(=O)C1c1ccc(Cl)cc1 (stereo not given) | -1.78% (inactive) | – |
| NCCc1ccc(O)cc1 | 0.793% (inactive) | – |
| C[C@]12CCC(=O)C=C1CC[C@@H]1[C@@H]2CC[C@]2(C)C(=O)CC[C@@H]12 | -6.03% (inactive) | – |
| O=P1(N(CCCl)CCCl)NCCCO1 (stereo not given) | -10.7% (inactive) | – |
| CC(C)N(CCC(C(N)=O)(c1ccccc1)c1ccccn1)C(C)C (stereo not given) | – | inactive |
| CC(=O)N1CCN(c2ccc(OC[C@H]3CO[C@](Cn4ccnc4)(c4ccc(Cl)cc4Cl)O3)cc2)CC1 | – | 7.08 µM (active) |

Experiment: qHTS for differential inhibitors of proliferation of Plasmodium falciparum line D10 (AID 1877);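 further: parasites grown with compound for 72 h before DNA staining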;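 on activity change, negative = inhibition: plate controls were vehicle wells for no effect and reference inhibitor wells for full effect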
Conditions: series mostly up to 28.7 µM; activity change, negative = inhibition: at the top concentration

| SMILES | activity change, negative = inhibition | Potency |
| --- | --- | --- |
| CC(C)c1cccc(C(C)C)c1O | -1.37% (inactive) | – |
| CCC1(c2ccc(N)cc2)CCC(=O)NC1=O (stereo not given) | 1.71% (inactive) | – |
| O=c1[nH]oc2c1CCNC2 | -25.4% (inactive) | – |
| C=C(C)[C@H]1CN[C@H](C(=O)O)[C@H]1CC(=O)O | -5.34% (inactive) | – |
| CC(NC(C)(C)C)C(=O)c1cccc(Cl)c1 (stereo not given) | -14.1% (inactive) | – |
| CN1C(=O)CCS(=O)(=O)C1c1ccc(Cl)cc1 (stereo not given) | -0.276% (inactive) | – |
| NCCc1ccc(O)cc1 | -9.02% (inactive) | – |
| O=P1(N(CCCl)CCCl)NCCCO1 (stereo not given) | -1.98% (inactive) | – |
| CC(C)N(CCC(C(N)=O)(c1ccccc1)c1ccccn1)C(C)C (stereo not given) | – | inactive |
| CC(=O)N1CCN(c2ccc(OC[C@H]3CO[C@](Cn4ccnc4)(c4ccc(Cl)cc4Cl)O3)cc2)CC1 | – | 10 µM (active) |

Experiment: qHTS for differential inhibitors of proliferation of Plasmodium falciparum line Dd2 (AID 1882); further: nearly all actives have a fitted effect of over 65% in size;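 on activity change, negative = inhibition: compound exposure of 72 h on infected erythrocytes; plate controls were DMSO vehicle for no effect and 0.29 µM artemisinin for full effect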
Conditions: Potency: Plasmodium falciparum Dd2 proliferation inhibition; series mostly up to 28.7 µM; activity change, negative = inhibition: at the top concentration
In short: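 RBC culture, 0.3% parasitemia / 2.5% Hct final; cpd added by pin tool in DMSO; 72 h, 37 C, 5% CO2; lysis buffer + SYBR Green I, o/n RT dark; FI 485/535; norm. to artemisinin 0.29 uM and DMSO.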

| SMILES | activity change, negative = inhibition | Potency |
| --- | --- | --- |
| CC(C)c1cccc(C(C)C)c1O | -5.93% (inactive) | – |
| CCC1(c2ccc(N)cc2)CCC(=O)NC1=O (stereo not given) | 3.57% (inactive) | – |
| O=c1[nH]oc2c1CCNC2 | -1.47% (inactive) | – |
| C=C(C)[C@H]1CN[C@H](C(=O)O)[C@H]1CC(=O)O | -0.0887% (inactive) | – |
| CN1C(=O)CCS(=O)(=O)C1c1ccc(Cl)cc1 (stereo not given) | 1.64% (inactive) | – |
| CC(C)(C)NCC(O)c1ccccc1Cl (stereo not given) | – | 12.6 µM (active) |
| NCCc1ccc(O)cc1 | 0.561% (inactive) | – |
| C[C@]12CCC(=O)C=C1CC[C@@H]1[C@@H]2CC[C@]2(C)C(=O)CC[C@@H]12 | -18.1% (inactive) | – |
| O=P1(N(CCCl)CCCl)NCCCO1 (stereo not given) | 2.4% (inactive) | – |
| CCCCC/C=C\C/C=C\C/C=C\C/C=C\CCCC(=O)NCC(=O)O | -7.07% (inactive) | – |
| CC(C)N(CCC(C(N)=O)(c1ccccc1)c1ccccn1)C(C)C (stereo not given) | – | inactive |
| CC(=O)N1CCN(c2ccc(OC[C@H]3CO[C@](Cn4ccnc4)(c4ccc(Cl)cc4Cl)O3)cc2)CC1 | – | 7.94 µM (active) |

Experiment: qHTS for differential inhibitors of proliferation of Plasmodium falciparum line W2 (AID 1883);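 further: parasites grown with compound for 72 h before lysis and staining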;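 on activity change, negative = inhibition: 0% = vehicle wells and -100% = control inhibitor wells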
Conditions: Potency: Plasmodium falciparum W2 proliferation inhibition; series mostly up to 28.7 µM; activity change, negative = inhibition: at the top concentration

| SMILES | activity change, negative = inhibition | Potency |
| --- | --- | --- |
| CC(C)c1cccc(C(C)C)c1O | -10.9% (inactive) | – |
| CCC1(c2ccc(N)cc2)CCC(=O)NC1=O (stereo not given) | -20.4% (inactive) | – |
| O=c1[nH]oc2c1CCNC2 | -5.7% (inactive) | – |
| C=C(C)[C@H]1CN[C@H](C(=O)O)[C@H]1CC(=O)O | -9.2% (inactive) | – |
| CC(C)(C)NCC(O)c1ccccc1Cl (stereo not given) | – | 4.47 µM (active) |
| NCCc1ccc(O)cc1 | 0.21% (inactive) | – |
| O=C(O)CCCc1ccc(N(CCCl)CCCl)cc1 | – | 11.2 µM (active) |
| O=P1(N(CCCl)CCCl)NCCCO1 (stereo not given) | -4.05% (inactive) | – |
| CC(C)N(CCC(C(N)=O)(c1ccccc1)c1ccccn1)C(C)C (stereo not given) | – | 8.91 µM (active) |
| CC(=O)N1CCN(c2ccc(OC[C@H]3CO[C@](Cn4ccnc4)(c4ccc(Cl)cc4Cl)O3)cc2)CC1 | – | 7.08 µM (active) |
